From PubChem BioAssay (Tox21) come the findings set out here.

Records with an inconclusive call do not appear. Where a call stands in place of a potency, no number is given. The source made the active and inactive calls. The call rests on the fitted dose curve; in most records, active means well fitted activation curve with a large enough effect in the repeat runs; inconclusive means weak or mixed curves; inactive means flat fitted curve, though single readings scatter.

The test can be described thus: A CellTox Green Cytotoxicity Assay to monitor cytotoxicity in HEK293 cells - 24 hour (AID 1224875). Further: nearly all actives have a fitted effect of over 45% in size. Conditions: CellTox Green fluorescence; series mostly up to 76.8 µM. The text has this:
National Center for Advancing Translational Sciences [NCATS]
NIH Chemical Genomics Center [NCGC]
U.S. Environmental Protection Agency [EPA]
National Institutes of Environmental Health Sciences [NIEHS]
National Toxicology Program [NTP]
Cell-based models are critical for drug discovery. Determining the natural cytotoxic effects resulting from test compounds is an essential research activity. A CellTox Green Cytotoxicity Assay to monitor cytotoxicity in real time of continues cell culture during 40 hours of the compound treatment was used to screen Tox21 10K library compounds in Hek293 cells. CellTox Green Cytotoxicity Assay is a nonlytic, homogeneous, biofluorescent method to measure cytotoxicity in cell culture after experimental manipulation. The assay system uses a proprietary asymmetric cyanine dye that is excluded from viable cells but preferentially stains the dead cell's DNA. […] Viable cells produce no appreciable increases in fluorescence. Therefore, the fluorescence signal produced by the binding interaction with dead cell DNA is proportional to cytotoxicity.
The mixture of Hek293 cell suspension and reagents were dispensed at 600cells/6 ul/well in 1536-well tissue culture treated black solid bottom plates using a Multidrop dispenser. After the assay plates were incubated at a 37 C/5% CO2 incubator for 5 hours, 23 nL of compounds dissolved in DMSO, positive and negative controls was transferred to the assay plate by a pintool work station. The plates were incubated at 37 C for 40 hours. The fluorescence intensity were measured at 0h, 8h, 16h, 24h, 32h and 40h time points using ViewLux plate reader during compound treatment.
For `O=C1c2ccccc2C(=O)N1CO`, the Potency result was “inactive”.
On the same count and under the same terms, then `COc1ccc2cc(CCC(C)=O)ccc2c1`, with “inactive”; and `C=CCOC(=O)CCCCCCCC`, with “inactive”; and `O=c1[nH]c(=O)c2cn[nH]c2[nH]1`, with “inactive”.
Same read-out and setting: the value for `CCCCCCCC(=O)N(C)C` was “inactive”.
Same read-out and setting: then `CC(O)C(CO)C(C)O` (stereo not given), with “inactive”.
As to `CC(C)(C)C(=O)NCCCC(=O)O`, the Potency result was “inactive”.
On the same count and under the same terms, then `O=C(O)/C=C(\CC(=O)O)C(=O)O`, with “inactive”; and `CCOC(=O)c1ccc(N(C)C)cc1`, with “inactive”; and `OCCC(F)(F)C(F)(F)C(F)(F)C(F)(F)C(F)(F)C(F)(F)F`, with “inactive”.
The same measure, in the same setting: the value for `O=c1c(O)c(O)c1=O` was “inactive”; that for `CCCCC(CC)CCC(CC(C)C)OS(=O)(=O)O` (stereo not given) was “inactive”; that for `CN(C)CCc1c[nH]c2ccc(CS(=O)(=O)N3CCCC3)cc12` was “inactive”.
Still for that read-out and setting: then `CC(=O)SC[C@@H](C)C(=O)N1CCC[C@H]1C(=O)N[C@@H](Cc1ccccc1)C(=O)O`, with “inactive”; and `NNC(=O)OCc1ccccc1`, with “inactive”; and `O=C(c1ccccc1)c1cccc(O)c1`, with “inactive”.
As for `C=CC(C)(CCC=C(C)C)OC(=O)C(C)C` (stereo not given), the Potency entry is “inactive”.
On the same count and under the same terms, then `CC(C)C(=O)Nc1cccc(C2CN3CCSC3=N2)c1` (stereo not given), with “inactive”.
On the same count and under the same terms, then `CC(C)(Sc1cc(C(C)(C)C)c(O)c(C(C)(C)C)c1)Sc1cc(C(C)(C)C)c(O)c(C(C)(C)C)c1`, with “inactive”.
Same read-out and setting: then `CC(=O)c1ccc(O)c(C(N)=O)c1`, with “inactive”; and `Clc1ccc2c(c1)Nc1ccccc1S2`, with “inactive”.
Regarding `COc1cc2nc(N3CCN(C(=O)C4CCCO4)CC3)nc(N)c2cc1OC` (stereo not given), the Potency entry was “inactive”.
Same read-out and setting: the value for `CC(C)(C)OC=O` was “inactive”; that for `CCOc1ccccc1OCCN[C@H](C)Cc1ccc(OC)c(S(N)(=O)=O)c1` was “inactive”.
The same measure, in the same setting: the value for `C=CC(=O)OCC[N+](C)(C)C` was “inactive”.
For `N[C@H]1C(O)O[C@H](CO)[C@@H](O)[C@@H]1O` (stereo not given in full), the Potency entry was “inactive”.
As to `NC[C@H]1O[C@H](O[C@H]2[C@H](O)[C@@H](O[C@H]3O[C@H](CO)[C@@H](O)[C@H](N)[C@H]3O)[C@H](N)C[C@@H]2N)[C@H](N)[C@@H](O)[C@@H]1O`, the activity change is 0.657% [at 15.8 µM, hits give high values] (inactive).
With `CC(C)(C)OC(=O)c1ccccc1C(=O)O`, the Potency result is “inactive”.
Still for that read-out and setting: the value for `CC/C=C/CCCCCCCCCCOC(C)=O` was “inactive”.
Same read-out and setting: then `CC(=O)Oc1ccc(C(C)=O)cc1`, with “inactive”; and `O=P(O)(O)C(O)(Cc1cccnc1)P(=O)(O)O`, with “inactive”; and `CN1CCN(C(=O)C2CCCCC2)CC1`, with “inactive”.
Turning to `CCCC(=O)OC`, the Potency result is “inactive”.
For `CC(C)c1cc(C(C)C)cc(C(C)C)c1`, the Potency result is “inactive”.
Same read-out and setting: then `O=C(O)Cc1c(Cl)ccc(Cl)c1Cl`, with “inactive”; and `Nc1cc(S(=O)(=O)O)ccc1O`, with “inactive”; and `CCC(C)c1nccnc1OC` (stereo not given), with “inactive”.
Same read-out and setting: then `CC(C)(C)c1ccc(N)cc1`, with “inactive”; and `CCOC(=O)COc1ccc2c(C)c(CCN(CC)CC)c(=O)oc2c1Cl`, with “inactive”; and `CC1(C)CC(N)CC(C)(C)N1`, with “inactive”.
